Data published in PubChem BioAssay AID1159580 (chemical genetic matrix, 2015).
In all, about 5,500 compounds went through this assay and about 2,000 (36%) were called active. Not shown: some 18% with an inconclusive outcome. Rule as the data show it: active = normalized growth mostly below about 0.91 (no sharp cut-off); inconclusive = no clear call, values can overlap the other calls; inactive = mostly above about 0.92. This is one part of the list.

Assay: chemical genetic growth profiling, strain panel (AID 1159580);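 also: tested at 20 µM; growth read once vehicle control cultures reached saturation at 30 °C; 1 = growth at the plate median or of vehicle wells; lower values mean less growth of the strain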
Details: growth OD

Measured: normalized growth

Cc1ccc(C(C)C)cc2c(C)ccc1-2
inactive: S. cerevisiae deletion strains, locus YJR043C, strain POL32, hits give low values 0.977 | S. cerevisiae deletion strains, locus YJR066W, strain TOR1, hits give low values 0.925 | S. cerevisiae deletion strains, locus YKL009W, strain mrt4, hits give low values 1.04 | S. cerevisiae deletion strains, locus YKL068W, hits give low values 1 | S. cerevisiae deletion strains, locus YKL085W, strain MDH1 (second series), hits give low values 1 | S. cerevisiae deletion strains, locus YKL085W, strain MDH1, hits give low values 1 | S. cerevisiae deletion strains, locus YKL160W, strain elf1, hits give low values 0.989 | S. cerevisiae deletion strains, locus YKL190W, strain CNB1, hits give low values 0.986 | S. cerevisiae deletion strains, locus YKR001C, strain vps1, hits give low values 1 | S. cerevisiae deletion strains, locus YKR026C, strain gcn3, hits give low values 1 | S. cerevisiae deletion strains, locus YKR091W, strain srl3, hits give low values 1 | S. cerevisiae deletion strains, locus YLL001W, strain dnm1, hits give low values 0.976 | S. cerevisiae deletion strains, locus YLL026W, hits give low values 0.998 | S. cerevisiae deletion strains, locus YLL041C, strain sdh2, hits give low values 1.01 | S. cerevisiae deletion strains, locus YLR027C, strain aat2, hits give low values 0.991 | S. cerevisiae deletion strains, locus YLR039C, strain RIC1, hits give low values 0.92 | S. cerevisiae deletion strains, locus YLR058C, strain SHM2, hits give low values 1 | S. cerevisiae deletion strains, locus YLR102C, strain apc9, hits give low values 1.02 | S. cerevisiae deletion strains, locus YLR113W, strain HOG1, hits give low values 1.03 | S. cerevisiae deletion strains, locus YLR221C, strain rsa3, hits give low values 1.02 | S. cerevisiae deletion strains, locus YLR258W, strain gsy2, hits give low values 0.999 | S. cerevisiae deletion strains, locus YLR262C, strain YPT6 (second series), hits give low values 1.01 | S. cerevisiae deletion strains, locus YLR262C, strain YPT6, hits give low values 0.909 | S. cerevisiae deletion strains, locus YLR268W, strain sec22, hits give low values 1.01 | S. cerevisiae deletion strains, locus YLR320W, strain mms22, hits give low values 1.01 | S. cerevisiae deletion strains, locus YLR330W, strain CHS5, hits give low values 1 | S. cerevisiae deletion strains, locus YLR342W, strain FKS1 (second series), hits give low values 0.944 | S. cerevisiae deletion strains, locus YLR342W, strain FKS1, hits give low values 1.03 | S. cerevisiae deletion strains, locus YLR357W, strain rsc2, hits give low values 0.982 | S. cerevisiae deletion strains, locus YLR370C, strain arc18, hits give low values 0.995 | S. cerevisiae deletion strains, locus YLR371W, strain rom2, hits give low values 1 | S. cerevisiae deletion strains, locus YLR384C, strain iki3, hits give low values 0.997 | S. cerevisiae deletion strains, locus YLR418C, strain cdc73, hits give low values 0.962 | S. cerevisiae deletion strains, locus YML016C, strain PPZ1, hits give low values 1 | S. cerevisiae deletion strains, locus YML032C, strain rad52, hits give low values 1.03 | S. cerevisiae deletion strains, locus YML120C, strain ndi1, hits give low values 1 | S. cerevisiae deletion strains, locus YML124C, strain tub3, hits give low values 1.02 | S. cerevisiae deletion strains, locus YMR058W, strain fet3, hits give low values 1.01 | S. cerevisiae deletion strains, locus YMR078C, strain ctf18, hits give low values 1.02 | S. cerevisiae deletion strains, locus YMR125W, strain sto1, hits give low values 1 | S. cerevisiae deletion strains, locus YMR129W, hits give low values 1.01 | S. cerevisiae deletion strains, locus YMR205C, strain PFK2, hits give low values 0.981 | S. cerevisiae deletion strains, locus YMR223W, strain ubp8, hits give low values 1.02 | S. cerevisiae deletion strains, locus YMR231W, strain pep5, hits give low values 0.978 | S. cerevisiae deletion strains, locus YMR263W, strain SAP30, hits give low values 0.993 | S. cerevisiae deletion strains, locus YMR307W, strain GAS1, hits give low values 0.914 | S. cerevisiae deletion strains, locus YNL067W, strain RPL9B, hits give low values 0.993 | S. cerevisiae deletion strains, locus YNL071W, strain lat1, hits give low values 0.991 | S. cerevisiae deletion strains, locus YNL183C, strain NPR1, hits give low values 0.981 | S. cerevisiae deletion strains, locus YNL209W, strain ssb2, hits give low values 1.01 | S. cerevisiae deletion strains, locus YNL233W, strain BNI4, hits give low values 0.989 | S. cerevisiae deletion strains, locus YNL248C, strain rpa49, hits give low values 1.02 | S. cerevisiae deletion strains, locus YNL250W, strain rad50, hits give low values 1.05 | S. cerevisiae deletion strains, locus YNL271C, strain bni1, hits give low values 1.03 | S. cerevisiae deletion strains, locus YNL298W, strain CLA4, hits give low values 1.02 | S. cerevisiae deletion strains, locus YNL307C, strain MCK1, hits give low values 0.995 | S. cerevisiae deletion strains, locus YNL322C, strain KRE1 (second series), hits give low values 0.994 | S. cerevisiae deletion strains, locus YNR049C, strain mso1, hits give low values 1 | S. cerevisiae deletion strains, locus YNR052C, strain pop2, hits give low values 1.02 | S. cerevisiae deletion strains, locus YOL006C, strain TOP1, hits give low values 1.02 | S. cerevisiae deletion strains, locus YOL012C, strain htz1 0.644 | S. cerevisiae deletion strains, locus YOL147C, strain pex11, hits give low values 1.03 | S. cerevisiae deletion strains, locus YOR001W, strain rrp6, hits give low values 1.04 | S. cerevisiae deletion strains, locus YOR061W, strain CKA2, hits give low values 1.01 | S. cerevisiae deletion strains, locus YOR069W, strain VPS5, hits give low values 1 | S. cerevisiae deletion strains, locus YOR070C, strain gyp1, hits give low values 0.994 | S. cerevisiae deletion strains, locus YOR080W, strain dia2, hits give low values 1.01 | S. cerevisiae deletion strains, locus YOR083W, strain WHI5, hits give low values 0.987 | S. cerevisiae deletion strains, locus YOR106W, strain vam3, hits give low values 1.01 | S. cerevisiae deletion strains, locus YOR136W, strain idh2, hits give low values 1.03 | S. cerevisiae deletion strains, locus YOR144C, strain elg1, hits give low values 1.02 | S. cerevisiae deletion strains, locus YOR184W, strain ser1, hits give low values 0.991 | S. cerevisiae deletion strains, locus YOR231W, strain MKK1, hits give low values 0.984 | S. cerevisiae deletion strains, locus YOR265W, strain rbl2, hits give low values 0.992 | S. cerevisiae deletion strains, locus YOR270C, strain vph1, hits give low values 1.1 | S. cerevisiae deletion strains, locus YOR290C, strain snf2, hits give low values 0.98 | S. cerevisiae deletion strains, locus YOR316C, strain cot1, hits give low values 1.02 | S. cerevisiae deletion strains, locus YPL051W, strain arl3, hits give low values 0.984 | S. cerevisiae deletion strains, locus YPL078C, strain atp4, hits give low values 0.979 | S. cerevisiae deletion strains, locus YPL106C, strain sse1, hits give low values 0.997 | S. cerevisiae deletion strains, locus YPL240C, strain hsp82, hits give low values 0.999 | S. cerevisiae deletion strains, locus YPL241C, strain CIN2, hits give low values 1 | S. cerevisiae deletion strains, locus YPL256C, strain CLN2, hits give low values 0.98 | S. cerevisiae deletion strains, locus YPR119W, strain clb2, hits give low values 1.02 | S. cerevisiae deletion strains, locus YPR141C, strain kar3, hits give low values 1.01 | S. cerevisiae deletion strains, locus YPR163C, strain tif3, hits give low values 1.04 | S. cerevisiae deletion strains, locus YPR167C, strain met16, hits give low values 1.02 | S. cerevisiae deletion strains, strain wtn01, hits give low values 1.04 | S. cerevisiae strains, strain wild type, hits give low values 0.995
